Screens: PubChem BioAssay, several laboratories
tim23-1 inh: growth inhibitors of tim23-1 mutant yeast; S. cerevisiae tim23-1 growth, BacTiter-Glo luminescence, 24 h; inhibition, % at 20 µM; 330,000 compounds, 1.3% hits; AID 463212;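 active = growth inhibition of the mutant yeast at or above 50%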;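 also: temperature-sensitive mutant grown at 25 °C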
NALP1 yeast inh: blocks the NALP1 inflammasome reconstituted in yeast | S. cerevisiae NALP1/ASC/caspase-1 growth, X-gal OD620, 72 h | inhibition, % at 10 µM | 280,000 compounds, 0.61% hits | AID 2071; in the data active = inhibition mostly above about 24%, no sharp cut-off; inactive = mostly below about 32%
V-ATPase pHluor: regulators of yeast V-ATPase proton transport. S. cerevisiae, pHLuorin cytosolic pH fluorescence. response, % at 10 µM. 350,000 compounds, 0.37% hits; in the data active = response mostly above about 7.3%, no sharp cut-off; inactive = mostly below about 5.4%; also: actives read high
TIM10 inh: inhibits growth of TIM10 yeast strain | S. cerevisiae TIM10 strain growth, BacTiter-Glo luminescence, 24 h | 330,000 compounds, 1.4% hits | inhibition, % at 10 µM;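 active = inhibition of 40% or more at the single tested concentration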;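 also: wild-type TIM10 isogenic control strain grown at permissive 25 °C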
tim10-1 inh: tim10-1 yeast growth inhibition; S. cerevisiae tim10-1 ts strain growth, BacTiter-Glo, 24 h; inhibition, % at 20 µM; 330,000 compounds, 2.2% hits;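 active = inhibition of at least 40%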;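 also: mutant grown at 25 °C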
NLRP3 yeast inh: blocks the NALP3 inflammasome reconstituted in yeast | Yeast reconstituted NLRP3/ASC/caspase-1, beta-gal luminescence, 24 h | inhibition, % at 10 µM | 330,000 compounds, 0.39% hits;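 active = inhibition of 50% or more; inactive = inhibition below 50%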
tim23-1 conf: tim23-1 yeast growth inhibition, confirmed; shares compounds with tim23-1 inh; S. cerevisiae tim23-1 growth, BacTiter-Glo luminescence, 24 h; inhibition, % at 20 µM; 4,400 compounds, 83% hits;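 active = inhibition above about 39% in either of two replicate wells at 20 µM, limit read from the data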;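 also: temperature-sensitive tim23-1 mutant grown at 25 °C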
Numbers stand for hits; n = inactive; x = no result shown. In the library only some 4.2% were active in any assay of this set; here they are far more common.

SMILES | tim23-1 inh | NALP1 yeast inh | V-ATPase pHluor | TIM10 inh | tim10-1 inh | NLRP3 yeast inh | tim23-1 conf
C#CCN(C(=O)CC1C(=O)NCCN1C/C=C/c1ccccc1)C1CCCCC1 (configuration not stated) | n | n | n | n | n | n | x
O=C(CCSc1ccc(Cl)cc1)NC12CC3CC(CC(C3)C1)C2 | 52 | n | n | n | n | n | 46
COc1ccc(C)cc1NC(=O)C1CCCN1S(=O)(=O)c1ccccc1F (configuration not stated) | n | x | n | n | n | n | x
Cc1ccnc(NC(=O)c2cc([N+](=O)[O-])cc([N+](=O)[O-])c2)c1 | n | n | n | n | n | n | x
COc1ccc(C(=O)NC(=S)N2CCC(C)CC2)cc1Br | 57 | n | n | n | n | n | n
CC1CCN(c2ccc3c(c2)S(=O)(=O)c2cccc(C(=O)NCc4cccc(F)c4)c2C3=O)CC1 | n | x | n | n | n | n | x
CCc1ccc(C(=O)CN2C(=O)NC3(CCCCCC3)C2=O)cc1 | 50.6 | x | n | n | n | n | n
Cc1cc(=O)oc2c1c(C(F)(F)F)nn2-c1ccccc1 | 50 | n | n | n | n | n | 55
Cc1nc2scc(C)n2c(=O)c1S(=O)(=O)Nc1ccc(OC(F)(F)F)cc1 | 60 | n | n | n | n | n | 64
Cc1cc(N)n2nc(C)c(-c3ccc(Cl)cc3)c2n1 | 62.9 | 33.4 | n | n | n | n | 71.8
C=C1SC(Nc2c(C)cccc2C)=NC12CCCCC2 | 50 | n | n | n | n | n | 44
Cc1nc2ccc(Cl)cc2nc1C | n | x | n | n | n | n | x
COc1ccc(-c2cc(-c3cccs3)nc(OC)c2C#N)cc1OC | n | n | n | n | n | n | x
COc1ccc(N=N/C(=C\O)C(=O)c2ccco2)cc1 | 50.0 | n | n | n | n | n | 58.2
CCN(CC)Cc1c(C(=O)OC(C)C)nnn1-c1nonc1N | n | n | n | n | n | n | x
COc1ccccc1-n1c(SCC(=O)N2CCCCC2)nc(O)c(Cc2ccccc2)c1=O | n | n | n | n | n | n | x
OCCCNc1cc(-c2ccccc2)nc2cc(-c3ccc(F)cc3)nn12 | 51 | n | n | n | n | n | 55
C[C@@H]1C(c2ccc(F)cc2)=NN(c2ccccc2)[C@H]1C(=O)N1CCOC1=O | 53.2 | x | n | n | n | x | n
COc1ccc(NC(=O)N2CCCC(c3nc(-c4ccc(OC)cc4)no3)C2)cc1 (configuration not stated) | n | n | n | n | n | n | x
Oc1ccc(/C=C/c2ccc3cccc(O)c3n2)cc1Br | 52.6 | n | n | n | n | n | 70.7
Cc1nc2oc3ccc(F)cc3c(=O)c2cc1C(=O)NC(C)(C)C | n | n | n | n | n | n | x
COCCNC(=O)c1onc(CSc2cc(C)cc(C)c2)c1C(=O)O | n | n | n | n | n | n | x
CCCCCCn1nc(C(=O)OCC(=O)c2c(N)n(C)c(=O)n(C)c2=O)c2ccccc2c1=O | n | n | n | n | n | n | x
OC(COc1ccc(Cl)c2ccccc12)CN1CCN(c2ccccn2)CC1 (configuration not stated) | 63 | n | n | n | n | n | n
COc1ccccc1CNC(=O)C(CCSC)NS(=O)(=O)c1ccc2c(c1)oc(=O)n2C (configuration not stated) | n | n | n | n | n | n | x
SMILES | tim23-1 inh | NALP1 yeast inh | V-ATPase pHluor | TIM10 inh | tim10-1 inh | NLRP3 yeast inh | tim23-1 conf
Oc1ccc(N=C/C=C/c2ccc(Br)cc2)cc1-c1nc2ccccc2s1 | 64 | n | x | n | n | n | 44
CC(=O)c1ccccc1C(=O)N(C)C1CCCN(Cc2ccccc2F)C1 (configuration not stated) | n | n | n | n | n | n | x
O=C(/C=C/c1ccc(F)cc1)N1CCN(c2ncccn2)CC1 | n | n | n | n | n | n | x
C[C@@]12C(=O)Nc3ccc(F)cc3C(=O)N1[C@H]1c3cc(Cl)ccc3OC[C@@H]1[C@@H]2c1ccccc1 | 54 | x | n | n | n | n | 54
CC1C(=O)C(C)(C)C(=O)OC1c1ccccc1 (configuration not stated) | n | n | n | n | n | n | x
Cc1ccc(-c2ccc(/C=C3\C(=O)ON=C3c3ccccc3)o2)c([N+](=O)[O-])c1 | 70.0 | n | n | n | n | n | 67.2
Oc1ccc(Cl)cc1C=Nc1ccc2c3c(cccc13)CC2 | 62.8 | n | n | n | n | n | 61.9
O=C(OCc1nc2ccccc2s1)c1ccc([N+](=O)[O-])o1 | 55 | n | n | n | n | n | 59
COc1ccc(S(=O)(=O)n2ccc(-c3cnc(-c4ccccc4)s3)n2)cc1 | n | n | n | n | n | n | x
COc1ccc(C(=O)NC(=S)NCc2ccco2)cc1OC | n | n | n | n | n | n | x
CC1=NN(c2ccc(C)c(C)c2)C(=O)/C1=C\C=C\c1ccc([N+](=O)[O-])o1 | 50.3 | n | n | n | n | n | n
CCCOc1ccc(-c2csc(N)n2)cc1[N+](=O)[O-] | 57 | n | n | n | n | n | 57
CN(C)/C=C(/C(=O)c1ccccc1)n1cncn1 | n | n | n | n | n | n | x
O=C(COc1ccccc1Br)NCCC1=CCCCC1 | n | x | n | n | n | n | x
Cc1ccc(C(C)NC(=S)NC2CCCCC2)cc1C (configuration not stated) | 55 | n | n | n | n | n | n
CCCc1cc(C(=O)Cc2ccc(F)cc2)c(O)cc1O | n | n | n | n | n | n | x
Cc1ccc(C(=O)Nc2ccc(S(=O)(=O)N3CCCC3)cc2)o1 | n | n | n | n | n | n | x
O=[N+]([O-])c1ccc2nc(N3CCCC3)sc2c1 | n | n | n | n | n | n | x
CC(C)(C)c1ccc(NC(=O)c2ccsc2)cc1 | 55.7 | n | n | n | n | n | 48.0
Cc1ccnc(NC(=O)c2cc(F)c(F)cc2Cl)n1 | 62 | n | n | n | n | n | 47
O=c1cc(CO)oc(CN2CCN(CCO)CC2)c1O | 95 | n | n | n | n | n | n
CCCCCCCCNC1=CC(=O)CC(C)(C)C1 | n | n | n | n | n | n | x
COc1ccc(S(=O)(=O)n2nc(OC(C)=O)cc2N)cc1 | n | n | n | n | n | n | x
Oc1ccc(Cl)cc1C1=NNC(c2cc(Br)cc3c2OCOC3)C1 (configuration not stated) | 56 | n | n | n | n | n | 56
N/C(CC(=O)Nc1ccc(F)cc1F)=N\OC(=O)c1cccs1 | 61 | n | n | n | n | n | 40
COc1ccc(C(=O)O/N=C/c2c(C(F)(F)F)nn(C)c2SCc2ccccc2Cl)cc1 | n | n | n | n | n | n | x
O=C(/C=C/c1ccc2c(c1)OCO2)c1ccccn1 | 56.0 | x | n | n | n | n | 43.5
COC(=O)N/N=C/c1ccc(-c2ccc(Cl)cc2Cl)o1 | 56.3 | n | n | n | n | n | 50.0
O=C(Nc1cc(Cl)ccn1)C1(c2ccccc2)CC1(Cl)Cl (configuration not stated) | 55 | n | n | n | n | n | 65
